# The supplement of paper PMC6607015
# Structures can show the parent of a compound that is named as a salt.
# What was measured:
# Details in all cases: compound concentration in added solution (µM; 5 µl added to 20 µl cells): 10; 18 h
# A431 [1] = test: LBPA endosome anti-LBPA integrated intensity (sum per cell), Z-score; higher = more LBPA staining
# Procedure, shortened: (§1)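 Four 20× images per well were taken of HeLa MZ or A431 cells that had been seeded at 3,500 per well in 20 µl onto 5 µl of 10 µM compound solution in duplicate 384-well imaging plates. Before imaging, cells were incubated 18 h, fixed in 4% PFA and stained with 6C4 anti-LBPA antibody, filipin, propidium iodide and CellTracker green. Values are Z-scores normalised in AcuityXpress from MetaXpress-derived per-cell integrated LBPA or filipin intensity, either whole-cell or within LBPA endosomes.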
# HeLa MZ [2] = test: as above
# Procedure, shortened: as §1
# A431 [3] = test: whole-cell filipin (free cholesterol) integrated intensity, Z-score; higher = more cholesterol staining
# Procedure, shortened: as §1
# HeLa MZ [4] = test: as above
# Procedure, shortened: as §1
# A431 [5] = test: filipin (cholesterol) integrated intensity within LBPA endosomes, Z-score; higher = more cholesterol in LBPA endosomes
# Procedure, shortened: as §1
# HeLa MZ [6] = test: as above
# Procedure, shortened: as §1
Compound,LBPA endosome anti-LBPA integrated intensity (z-score) (A431 [1]),LBPA endosome anti-LBPA integrated intensity (z-score) (HeLa MZ [2]),whole-cell filipin (z-score) (A431 [3]),whole-cell filipin (z-score) (HeLa MZ [4]),filipin (z-score) (A431 [5]),filipin (z-score) (HeLa MZ [6])
O=C1OC(CN2CCOCC2)CN1/N=C/c1ccc([N+](=O)[O-])o1 (stereo not drawn) [Furaltadone hydrochloride],-0.539,-0.499,-0.319,-0.322,-0.493,-0.666
COC(=O)C1=C(C)NC(C)=C(C(=O)OCCN(C)Cc2ccccc2)C1c1cccc([N+](=O)[O-])c1 (stereo not drawn) [Nicardipine hydrochloride],1.9,0.904,1.24,-0.142,1.79,0.881
Nc1ncnc2c1ncn2C1OC(COP(=O)(O)O)C(O)C1O (stereo not drawn) [Adenosine 5'-monophosphate monohydrate],-0.591,0.12,-0.666,0.0121,-0.493,-0.612
O=C(O)CCC(=O)Nc1ccc(S(=O)(=O)Nc2nccs2)cc1 [Succinylsulfathiazole],-0.428,-0.709,-0.288,-0.818,-0.463,-0.508
Cn1c(=O)c2[nH]cnc2n(C)c1=O [Aminophylline],-0.25,0.505,-0.204,0.324,-0.281,-0.178
O=C(N/N=C/c1ccc([N+](=O)[O-])o1)c1ccc(O)cc1 [Nifuroxazide],-0.723,-1.67,-0.848,-0.476,-0.646,-0.646
O=C(c1ccccc1)c1ccc2n1CCC2C(=O)O (stereo not drawn) [Ketorolac tromethamine],-0.483,0.0549,-0.702,-0.443,-0.478,-0.538
CC(=O)OCC(CCn1cnc2cnc(N)nc21)COC(C)=O [Famciclovir],-0.437,-0.227,-0.465,-0.311,-0.431,-0.386
C[N+](C)(CCOc1ccccc1)Cc1ccccc1.O=C([O-])c1cc2ccccc2cc1O [Bephenium hydroxynaphthoate],-0.418,0.146,-0.383,-0.145,-0.456,-0.371
Nc1nc2ccc(OC(F)(F)F)cc2s1 [Riluzole hydrochloride],-0.418,-0.758,-0.48,-0.459,-0.501,-0.474
C[C@]12CC[C@@H]3c4ccc(O)cc4CC[C@H]3[C@@H]1CCC2=O [Estrone],-0.124,0.505,-0.166,-0.0664,-0.236,-0.151
CCCc1cc(=O)[nH]c(=S)[nH]1 [Propylthiouracil],-0.571,-0.555,-0.7,-0.496,-0.538,-0.457
CCCCOC(=O)c1ccc(N)cc1 [Butamben],-0.33,0.449,-0.437,-0.221,-0.356,-0.552
CCCCc1cc2ccccc2c(OCCN(C)C)n1 [Dimethisoquin hydrochloride],2.89,2.04,2.32,0.247,2.27,0.845
Cn1nnc2c(C(N)=O)ncn2c1=O [Temozolomide],-0.384,0.224,-0.454,0.0676,-0.437,-0.627
Nc1ccc(C(=O)O)c(O)c1 [4-aminosalicylic acid],-0.488,-0.439,-0.159,-0.434,-0.444,-0.569
COc1cc(OC)c(C(=O)CCCN2CCCC2)c(OC)c1 [Buflomedil hydrochloride],-0.502,0.473,-0.535,-0.534,-0.503,-0.263
CC(=O)N(CC(O)CO)c1c(I)c(C(=O)NCC(O)CO)c(I)c(C(=O)NCC(O)CO)c1I (stereo not drawn) [Iohexol],-0.463,0.247,-0.643,-0.949,-0.508,-0.655
CC[C@H]1OC(=O)C[C@@H](O)[C@H](C)[C@@H](O[C@@H]2O[C@H](C)[C@@H](O[C@H]3C[C@@](C)(O)[C@@H](O)[C@H](C)O3)[C@H](N(C)C)[C@H]2O)[C@@H](CC=O)C[C@@H](C)C(=O)/C=C/C(C)=C/[C@@H]1CO[C@@H]1O[C@H](C)[C@@H](O)[C@@H](OC)[C@H]1OC [Tylosin],-0.392,0.456,-0.334,-0.339,-0.399,-0.321
CC(C)(Sc1cc(C(C)(C)C)c(O)c(C(C)(C)C)c1)Sc1cc(C(C)(C)C)c(O)c(C(C)(C)C)c1 [Probucol],-0.46,-0.408,-0.766,-0.622,-0.482,-0.445
O=C(OCC(O)CO)c1ccccc1Nc1ccnc2cc(Cl)ccc12 (stereo not drawn) [Glafenine hydrochloride],0.592,1.9,-1,-1.18,-0.297,0.0497
COc1ccccc1Oc1c(NS(=O)(=O)c2ccc(C(C)(C)C)cc2)nc(-c2ncccn2)nc1OCCO [Bosentan],-0.54,-0.445,-0.199,0.0121,-0.493,-0.438

Compound,LBPA endosome anti-LBPA integrated intensity (z-score) (A431 [1]),LBPA endosome anti-LBPA integrated intensity (z-score) (HeLa MZ [2]),whole-cell filipin (z-score) (A431 [3]),whole-cell filipin (z-score) (HeLa MZ [4]),filipin (z-score) (A431 [5]),filipin (z-score) (HeLa MZ [6])
CC(=O)CC(c1ccccc1)c1c(O)c2ccccc2oc1=O (stereo not drawn) [Warfarin],-0.409,0.393,0.206,0.0343,-0.461,-0.372
COc1cc(C)c(/C=C/C(C)=C/C=C/C(C)=C/C(=O)O)c(C)c1C [Acitretin],-0.624,-0.537,0.514,0.218,-0.413,-0.258
CCOC(=O)N1CCC(=C2c3ccc(Cl)cc3CCc3cccnc32)CC1 [Loratadine],0.316,0.865,0.633,0.548,0.439,0.942
O=C1NCC2(CCN(CCc3ccccc3)CC2)O1 [Fenspiride hydrochloride],-0.609,-0.156,-1.07,-0.91,-0.575,-0.493
Cc1c(OCC(F)(F)F)ccnc1C[S+]([O-])c1nc2ccccc2[nH]1 (stereo not drawn) [Lansoprazole],-0.504,0.142,0.199,0.176,-0.31,-0.222
CN1CCN(CCCN2c3ccccc3Sc3ccc(S(=O)(=O)N(C)C)cc32)CC1 [Thioproperazine dimesylate],2.72,1.97,0.546,-0.109,2.28,2.33
O=C(O)c1ccccc1OP(=O)(O)O [Fosfosal],-0.256,0.942,-0.159,0.251,-0.274,-0.0166
CNCCCN1c2ccccc2CCc2ccccc21 [Desipramine hydrochloride],2.09,0.947,1.99,0.636,2.34,2.58
N[C@@H](C(=O)N[C@@H]1C(=O)N2C(C(=O)O)=C(Cl)CC[C@H]12)c1ccccc1 [Loracarbef],-0.535,-0.139,-0.847,-0.304,-0.553,-0.73
CCN(CC)CCOC(=O)C1(C2CCCCC2)CCCCC1 [Dicyclomine hydrochloride],-0.0951,0.203,0.137,-0.144,0.0207,0.0362
O=C1CCc2cc(OCCCCc3nnnn3C3CCCCC3)ccc2N1 [Cilostazol],-0.386,-0.0616,-0.68,-0.703,-0.49,-0.5
COc1ccc2c(c1)N(C[C@H](C)CN(C)C)c1ccccc1S2 [Methotrimeprazine maleat salt],2.94,1.48,1.03,-0.207,1.82,1.55
O=C(NCC(O)CO)c1c(I)c(C(=O)NCC(O)CO)c(I)c(N(CCO)C(=O)CO)c1I (stereo not drawn) [Ioversol],-0.561,-1.26,-0.43,-0.621,-0.499,-0.701
NCCNCCNCCNCCN [Tetraethylenepentamine pentahydrochloride],-0.276,-0.00928,0.0109,0.146,-0.392,-0.197
COC(c1ccccc1)(c1ccccc1)[C@H](Oc1nc(C)cc(C)n1)C(=O)O [Ambrisentan],-0.48,-0.16,-0.0813,1.12,-0.393,-0.359
CC(=O)OCC(=O)[C@@]1(O)CC[C@H]2[C@@H]3CCC4=CC(=O)CC[C@]4(C)[C@H]3[C@@H](O)C[C@@]21C [Cortisol acetate],-0.325,-0.845,-0.384,-0.119,-0.306,-0.404
CC(CCc1ccc(O)cc1)NCCc1ccc(O)c(O)c1 (stereo not drawn) [Dobutamine hydrochloride],-0.212,0.142,-0.349,-0.893,-0.473,-0.28
CC(C(=O)O)c1ccc(N2Cc3ccccc3C2=O)cc1 (stereo not drawn) [Indoprofen],-0.353,0.541,-0.0864,0.103,-0.445,-0.482
CC[C@H]1OC(=O)[C@H](C)[C@@H](O[C@H]2C[C@@](C)(OC)[C@@H](O)[C@H](C)O2)[C@H](C)[C@@H](O[C@@H]2O[C@H](C)C[C@H](N(C)C)[C@H]2O)[C@](C)(O)C[C@@H](C)/C(=N\OCOCCOC)[C@H](C)[C@@H](O)[C@]1(C)O [Roxithromycin],-0.396,0.565,0.114,0.214,-0.261,0.0396
CC(=O)S[C@@H]1CC2=CC(=O)CC[C@]2(C)[C@H]2CC[C@@]3(C)[C@@H](CC[C@@]34CCC(=O)O4)[C@H]12 [Spironolactone],-0.583,-0.535,-0.744,-0.849,-0.526,-0.689
O=C(O)c1cn(C2CC2)c2cc(N3CCNCC3)c(F)cc2c1=O [Ciprofloxacin hydrochloride hydrate],-0.633,-0.847,-0.925,-0.971,-0.579,-0.519
